This is a sample that favours compounds with a hit; in the whole collection about 2.4% have one here.
SENP6 block: SENP6 protease inhibitors, primary screen, biochemical, luminescence, uHTS. AID 2599, 2010. inhibition, % at 10 µM. 330,000 tested, 1.8% active. Sentrin-specific protease 6 (Homo sapiens), Q9GZR1. Recombinant SENP6 catalytic domain, aminoluciferin luminescence;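 active = inhibition above about 50% at the single tested dose, limit read from the data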
SENP8 block-1: human SENP8 protease inhibitors, primary screen, biochemical, fluorescence, Nedd8 protein substrate, uHTS; AID 602440, 2012; 360,000 tested, 0.64% active; inhibition, % at 20 µM; Sentrin-specific protease 8 (Homo sapiens), Q96LD8; recombinant SENP8; in the data active = inhibition mostly above about 40%, no sharp cut-off; inactive = mostly below about 27%
Target sequence (Q96LD8 whole entry, looked up): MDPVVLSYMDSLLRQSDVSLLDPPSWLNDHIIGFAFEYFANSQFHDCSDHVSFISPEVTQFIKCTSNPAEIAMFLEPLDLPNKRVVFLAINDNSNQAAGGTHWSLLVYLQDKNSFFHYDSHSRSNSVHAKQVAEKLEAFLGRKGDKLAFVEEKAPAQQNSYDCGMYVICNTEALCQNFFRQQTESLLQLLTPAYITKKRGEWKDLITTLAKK
SENP8 block-2: SENP8 protease inhibitors, primary screen, biochemical, luminescence. purified SENP8, Z-RLRGG-aminoluciferin cleavage. inhibition, % at 10 µM. 330,000 tested, 1.2% active. AID 2540, 2010; in the data active = inhibition above about 50%
SENP7 inh: SENP7 protease inhibitors, primary screen, biochemical, luminescence, uHTS. Sentrin-specific protease 7 (Homo sapiens), Q9BQF6. recombinant SENP7, Z-RLRGG-aminoluciferin luminescence, 40 min. inhibition, % at 5 µM. 330,000 tested, 1.5% active. AID 434973, 2010;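 active = inhibition above about 50% at the single test dose, limit read from the data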
Target sequence (Q9BQF6 706-1050 limits assumed): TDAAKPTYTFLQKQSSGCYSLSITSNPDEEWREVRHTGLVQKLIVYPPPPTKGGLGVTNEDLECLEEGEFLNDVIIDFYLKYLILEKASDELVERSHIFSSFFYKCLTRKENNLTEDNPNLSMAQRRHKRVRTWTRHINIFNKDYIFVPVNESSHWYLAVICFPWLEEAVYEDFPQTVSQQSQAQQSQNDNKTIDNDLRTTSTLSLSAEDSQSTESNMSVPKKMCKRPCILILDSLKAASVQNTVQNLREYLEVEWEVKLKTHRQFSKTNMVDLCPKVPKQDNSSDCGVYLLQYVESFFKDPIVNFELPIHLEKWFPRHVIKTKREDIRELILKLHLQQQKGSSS
Platelet DG rel: inhibitors of platelet dense granule secretion, primary screen, cell-based, MLPCN, human platelets. human platelet-rich plasma, SFLLRN dense granule ATP release, luminescence. inhibition, %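 (compounds screened at 7.5 µM in platelet-rich plasma)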. 300,000 tested, 0.22% active;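 active = mean replicate score, as percent of positive control, at or above 50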
SENP8 inh conf: human SENP8 protease inhibitors, confirmation, biochemical, Nedd8 protein substrate, single concentration. inhibition, % at 25 µM. purified SENP8, Nedd8-AMC/pro-Nedd8 cleavage fluorescence, 30 min. shares compounds with SENP8 block-1. 1,400 tested, 15% active; in the data active = inhibition mostly above about 39%, no sharp cut-off; inactive = mostly below about 34%
Numbers stand for hits; - = inactive; . = not tested or not shown.

SMILES	SENP6 block	SENP8 block-1	SENP8 block-2	SENP7 inh	Platelet DG rel	SENP8 inh conf
NC(=S)Nc1cc2ccccc2c2ccccc12	-	-	-	-	-	.
O=C(NC1CCN(Cc2ccc(Cl)cc2)CC1)c1cn(-c2ccccc2)nc1-c1cccnc1	-	-	-	-	.	.
COc1ccc(Nc2nc(=O)c3cc([N+](=O)[O-])ccc3s2)cc1	.	55	.	.	-	-
CCCCCCC(=O)Nc1ccc(S(=O)(=O)Nc2onc(C)c2C)cc1	-	-	-	-	-	.
CC(=O)c1ccc(S(=O)(=O)NC2CC(=O)N(c3ccc(C)c(C)c3)C2)cc1 (configuration not stated)	-	-	-	-	-	.
CC1CCc2nc(NC(=O)Cc3cccs3)sc2C1 (configuration not stated)	-	-	-	-	-	.
O=C(Cn1ccc2cc(S(=O)(=O)N3CCCCC3)ccc21)NCc1ccccc1F	-	-	-	-	-	.
O=[N+]([O-])c1ccc(-[n+]2ccc3ccccc3c2)c([N+](=O)[O-])c1	-	46.2	-	-	-	-
O=[N+]([O-])c1cc(-n2cccc2)ccc1N1CCOCC1	-	42	-	-	-	-
COc1cc(/C=C/C(=O)c2ccc3c(c2)OCO3)cc(Cl)c1O	-	-	-	-	-	.
Cc1ccc(-n2[nH]c(C)c(/C=N/Nc3ccc([N+](=O)[O-])cc3[N+](=O)[O-])c2=O)cc1	-	80	-	-	-	-
Cc1cc(=O)[nH]c(N/N=C/C(C)c2ccccc2)n1 (configuration not stated)	-	47	-	-	-	-
O=C(CSC(=S)N1CCCC1)NCC(=O)Nc1ccc(F)c(F)c1	-	-	-	-	-	.
CCCOC(=O)c1cccc(NC(=O)C(C)(C)C)c1	-	42	-	-	-	-
COc1ccc(Cl)cc1S(=O)(=O)N(C)CC(=O)NCc1ccccn1	-	-	-	-	-	.
O=C1C2CCCCC2C(=O)N1c1ccc(NC2CCN(Cc3ccccc3)CC2)c([N+](=O)[O-])c1 (configuration not stated)	-	44	-	-	-	-
Cc1c(Cl)cccc1NC(=O)CSC(C)c1nc2ccccc2c(=O)[nH]1 (configuration not stated)	-	26.6	-	-	-	-
COc1ccc(/C=N\Nc2ccc([N+](=O)[O-])cc2[N+](=O)[O-])c(C(=O)O)c1OC	-	48	-	-	-	-
CCOc1ccc2nc(NC(=O)Nc3ccccc3)sc2c1	-	-	-	-	-	.
COCOc1ccc(C2CC(=O)c3c(OCOC)cc(OCOC)cc3O2)cc1 (configuration not stated)	-	53.6	-	-	-	-
Cc1cc([N+](=O)[O-])nn1CCCC(=O)N1CCN(c2ccccc2)CC1	-	41.3	-	-	-	-
CCOc1nc(-c2ccc(OC)cc2)ccc1-c1noc(-c2ccncc2)n1	.	-	.	.	.	.
CC1CCN(c2cc(N3CCOCC3)c([N+](=O)[O-])cc2F)CC1	-	41	-	-	-	-
CC(=O)Nc1ccc(S(=O)(=O)N(C)CC(=O)OC(C)C(=O)N(C)Cc2ccccc2)cc1 (configuration not stated)	-	-	-	-	-	.
CC1=CC2(O)OCCN(CCO)C2=CC1=O (configuration not stated)	-	44	-	-	-	-
SMILES	SENP6 block	SENP8 block-1	SENP8 block-2	SENP7 inh	Platelet DG rel	SENP8 inh conf
Cc1c(S(=O)(=O)N2CCN(c3cccc(Cl)c3)CC2)c(=O)n(C)c(=O)n1C	-	-	-	-	-	.
CC(C)N1CCN(c2ccncc2S(=O)(=O)N2CCN(C)CC2)CC1	.	-	.	.	.	.
COC(=O)CCCC1=CC2=CC(=O)C(C)(OC(=O)c3cccs3)C(=O)C2=CN1CCc1ccccn1 (configuration not stated)	-	40	-	-	-	60
CCNC(=O)C1(C)CCCN(C(=O)c2cc(OC)ccc2Br)C1 (configuration not stated)	.	-	.	.	.	.
CC1CCCN(C2=C(NS(=O)(=O)c3ccc(Br)cc3)C(=O)c3ccccc3C2=O)C1 (configuration not stated)	-	-	-	-	-	.
O=C(NNC(=O)c1cc(Br)c(Br)s1)c1csc(N2CCOCC2)n1	-	-	-	-	-	.
O=C(NCCNc1ccc([N+](=O)[O-])cc1C(F)(F)F)c1ccccc1F	-	44	-	-	-	-
N#CCc1ccc(NC(=O)c2ccc(CN3CCc4ccccc4C3)cc2)cc1	-	59	-	-	-	-
O=C(O)CCCCCCCCCCCc1ccccc1	-	56	-	-	-	-
CC(=O)c1cccc(NC(=O)CSc2n[nH]c(=O)n2C2CC2)c1	-	-	-	-	.	.
N#Cc1ncc(C(F)(F)F)cc1Sc1ccc(N)cc1	-	45	-	-	-	-
O=c1[nH]c(CN2CCN(c3ccccn3)CC2)nc2c(Br)cc(Br)cc12	-	44	-	-	-	-
O=C1OC(N2C(=O)CC[C@H]2C(=O)Nc2ccc(Br)cc2F)c2ccccc21 (some centres not stated)	-	54	-	-	-	-
O=c1oc2ccccc2nc1/C=C(O)/C=C/c1ccc(F)cc1	-	47	-	-	-	-
CC(=O)Nc1ccc(S(=O)(=O)Nc2ccc(N3CCOCC3)cc2)cc1	-	-	-	-	-	.
Nc1nnc(-c2ccc([N+](=O)[O-])o2)s1	.	36.9	.	.	.	-
CC1(C)CC(N=Cc2c(O)n(Cc3ccc4c(c3)OCO4)c(=O)c3ccccc23)CC(C)(C)N1	-	-	-	-	-	.
COc1ccc(O)c(C(=O)c2cnn(-c3ccccc3)c2)c1	-	-	-	-	-	.
CS(=O)(=O)N(CC(=O)NCC1CCCO1)c1ccc(F)c(Cl)c1 (configuration not stated)	-	51	-	-	-	-
CC(C)(C)OC(=O)NCCCC1=CC2=CC(=O)C(C)(O)C(=O)C2=CO1 (configuration not stated)	-	.	-	-	-	.
CCc1ccc(-c2nc(SCC(=O)c3c(N)n(C4CC4)c(=O)[nH]c3=O)n[nH]2)cc1	-	-	-	-	.	.
COc1ccc(-c2cc(=O)oc3c(C)c(OC(C)C(=O)NCc4ccccn4)ccc23)cc1 (configuration not stated)	-	-	-	-	-	.
C/C(CC(C)C)=N/Nc1ccc([N+](=O)[O-])cc1[N+](=O)[O-]	-	-	-	-	-	.
O=[N+]([O-])c1cccc(C(=Nc2cccc(Cl)c2)NO)c1	-	40.9	-	-	-	-
Cc1cc2c(cc1C)-n1nnnc1C(N1CCN(CC(=O)N3CCCC3)CC1)C(=O)N2 (configuration not stated)	.	-	.	.	.	.
O=C(Nc1cccn(Cc2c(Cl)cccc2Cl)c1=O)c1c(Cl)cccc1Cl	-	-	-	-	-	.
CC12CCC(=O)N1C(C(=O)NNC(=O)c1ccc(Br)cc1)CS2 (configuration not stated)	-	-	-	-	.	.

High-throughput results: PubChem, several laboratories
